Results on nine compounds are retold here after PubChem BioAssay (NCI).

Compounds without any hit were thinned out: in the full panel of roughly 83,000, 20% have a hit.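 How to read the values: 0–100, growth inhibition (40 = 60% inhibited); 0, no net growth; -100 to 0, cell death (-40 = 40% of starting cells died; -100 = all dead).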 Values without a mark were called inactive. Activity calls are given as the source filed them. Rule for the calls: active = growth percent below 10; inactive = the rest.

Holding throughout (assay): NCI-60 one-dose screen, 48 h (100 = growth as untreated, 0 = no growth, -100 = all killed)
Common to all, as to settings: 10 µM

The test system of experiment [1] is NCI-H23 lung.
The subject of experiment [2] is NCI-H226 lung.
In experiment [3] the test system is NCI-H460 lung.
The test system of experiment [4] is HOP-92 NSCLC.
The subject of experiment [5] is NCI-H522 lung.
Experiment [6] has as its system A549/ATCC NSCLC.
Experiment [7] concerns 786-0 renal.
Experiment [8] has as its system COLO 205 colon.
In experiment [9] the test system is DU-145 prostate.
Experiment [10] concerns K-562 leukemia.
In experiment [11] the test system is MALME-3M melanoma.
Experiment [12] has as its system MDA-MB-231 breast.
Experiment [13] relates to RXF 393 renal.
Experiment [14] relates to SF-268 CNS.
Experiment [15] has as its system SF-295 CNS.
Experiment [16] has as its system SF-539 CNS.
Experiment [17] concerns UACC-257 melanoma.
The subject of experiment [18] is M14 melanoma.
In experiment [19] the test system is HOP-62 NSCLC.

For the compound `O=c1cn[nH]c2ccc(Br)cc12`, the growth in experiment [1] is 97.6%; in experiment [2] it was 100%; in experiment [3], 108%; in [4] it was 123%; in experiment [5] it was 91.3%; in [6], 102%. Also, the growth in [7] was 99.6%; in [8] it was 109%; in experiment [9] it was 105%; in experiment [10], 95.7%; in experiment [11] it was 114%; in experiment [12], 116%. The growth was 95.3% in experiment [13]; 99.9% in experiment [14]; 107% in [15]; 95.6% in [16]; 104% in experiment [17]; 101% in experiment [18].
Consider `COc1ccc(-c2nn(-c3cccc(Cl)c3)cc2-c2c(C#N)c(=O)n3[nH]c(-c4ccccc4)nc3c2C#N)cc1`, for which the growth is 81.1% in experiment [1]; 88% in experiment [2]; 105% in [3]; 93.3% in experiment [4]; 72.4% in experiment [5]; 98.9% in experiment [6]. In addition, the growth in [7] is 89.4%; in [8] it was 123%; in experiment [9], 102%; in experiment [10], 78.3%; in experiment [12] it was 87.1%; in experiment [13] it was 95.9%. Besides, the growth in experiment [14] is 101%; in [15], 58.8%; in experiment [16], 100%; in [17], 110%; in experiment [18], 109%.
Regarding `Nc1cc(-c2ccc(Cl)cc2)nn1-c1nc2ccccc2nc1Cc1ccccc1`, the growth is 81.5% in experiment [1]; 84.3% in [2]; 88.8% in experiment [19]; 85.7% in experiment [5]; 78% in experiment [6]; 89.5% in [7]. For the same compound, the growth in experiment [8] is 109%; in [11], 101%; in experiment [12] it was 75.1%; in experiment [13], 78.7%; in experiment [16], 99.5%; in experiment [17], 101%. The growth in [18] is 89.6%.
For `O=C1CCn2c1c(O)c1ccccc1c2=O`, the growth in experiment [1] is 99.5%; in experiment [2], 101%; in [3] it was 105%; in experiment [4], 95.4%; in experiment [5] it was 112%; in experiment [6], 100%. The growth in [7] is 105%; in [8] it was 123%; in [9], 114%; in [10] it was 130%; in experiment [11], 124%; in [12] it was 115%. For the same compound, the growth in [13] was 111%; in experiment [14], 114%; in experiment [15] it was 97.2%; in experiment [16], 113%; in experiment [17], 99.8%; in experiment [18], 107%.
In the case of `CN1CCN(C2=Nc3ccccc3Oc3ccc(Cl)cc32)CC1`, the growth is 105% in experiment [1]; 111% in experiment [2]; 105% in experiment [3]; 80.4% in [4]; 94.8% in [6]; 87.4% in [7]. Besides, the growth in experiment [8] was 96.9%; in experiment [9], 108%; in [11] it was 91.7%; in experiment [12], 76%; in experiment [13] it was 108%; in experiment [14] it was 109%. Also, the growth in experiment [15] is 94.8%; in [16] it was 111%; in experiment [17], 96.5%; in experiment [18], 103%.
As to `Fc1ccc(C(c2ccc(F)cc2)C(Cl)Cl)cc1`, the growth is 100% in experiment [1]; 105% in [2]; 115% in experiment [19]; 75.8% in [4]; 93.8% in experiment [5]; 102% in experiment [6]. For the same compound, the growth in experiment [7] was 95.7%; in [8] it was 108%; in [9], 104%; in experiment [10], 91.2%; in experiment [12], 92.4%; in experiment [13], 86.9%. For the same compound, the growth was 110% in experiment [14]; 105% in experiment [15]; 106% in experiment [16]; 111% in experiment [17]; 103% in experiment [18].
For the compound `Cc1cn(-c2cc(F)cc(NC(=O)c3ccc(C)c(Nc4nccc(-c5cccnc5)n4)c3)c2)cn1`, the growth in experiment [1] was 94.2%; in [2] it was -12.3% (active); in [3] it was 20.1%; in experiment [4], -22% (active); in [5], 11.5%; in [6], 19.3%. In addition, the growth in experiment [7] is -6.06% (active); in [8] it was 70.9%; in [9] it was 65.4%; in experiment [12], 6.14% (active); in experiment [13], -1.37% (active); in [14] it was 67.3%. For the same compound, the results for the growth in experiment [16], in [17] and in experiment [18] were -39.8% (active), 23.1% and 60.2%, respectively.
`COc1ccc(-c2nn(-c3cccc(Cl)c3)cc2-c2c(C#N)c(N)n(N)c(=O)c2C#N)cc1`: the growth is 66.9% in experiment [1]; 66.5% in experiment [2]; 72.2% in experiment [3]; 53.8% in experiment [4]; -46% (active) in [5]; 66.2% in experiment [6]. The growth was 84.2% in experiment [7]; 85.3% in [8]; 90.5% in [9]; 75.3% in experiment [12]; 65.3% in experiment [13]; 60.2% in [14]. Besides, the results for the growth in [16], in experiment [17] and in [18] were 72.8%, 90.3% and 73.5%, respectively.
`CCc1ccc(C2=NN(c3ccc(S(C)(=O)=O)cc3)C(=O)CC2)cc1`: the growth in experiment [1] was -4.83% (active); in experiment [2] it was 69.1%; in experiment [3], 10.5%; in experiment [4], 68.6%; in [5], -1.27% (active); in experiment [6], 35.6%. The growth in [7] was 36.4%; in experiment [8], 22.5%; in experiment [9], 21.3%; in [10], 10.4%; in experiment [11], 38.8%; in experiment [12], 55.5%. The growth in experiment [13] is 27.4%; in experiment [14] it was 42.8%; in [15], 9.24% (active); in experiment [16], 15.1%; in experiment [17] it was 59.1%; in experiment [18], 5.99% (active).
